Compound activity: PubChem BioAssay, several laboratories
Only some compounds are listed: those with a hit (about 2.1% of all), similar ones and a draw of the others.
IL1B NFkB inh: blocks IL-1B driven NFkB nuclear translocation in HUVEC cells; HUVEC IL-1B NFkB p65 nuclear translocation imaging; 94,000 tested, 0.43% active; inhibition, % at 2 µM; AID 796;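 active means inhibition above about 30% together with a positive call from visual inspection of the well image, limit read from the data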;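 further: nuclear over cytoplasmic p65 intensity ratio measured by imaging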
IL1B NFkB pot: enhances IL-1B driven NFkB nuclear translocation; activation, % at 2 µM; HUVEC IL-1B NFkB p65 nuclear translocation imaging; 94,000 tested, 0.3% active;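 active means activation above 40%, about the mean plus 3 SD, also judged a hit on visual image review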;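 further: percent activation is computed from the nuclear over cytoplasmic p65 intensity ratio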
Measles CPE: protection of cells from measles virus | Measles virus-infected cells, CPE protection, absorbance | protection (pct of control), % at 4 µM | 140,000 tested, 1.5% active; in the data active means protection mostly above about 24%, no sharp cut-off; inactive means mostly below about 26%
HUVEC tox IL1B: HUVEC cytotoxicity counter-screen, IL-1B stimulated; 94,000 tested, 0.41% active; cell count reduction, % at 2 µM; HUVEC cell count loss, Hoechst imaging;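 active means cell count reduction more than 3 SD above the screen-wide mean, cut at about 70% in these data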
Large screens that a line does not name were inactive.

C[N+]1(CCCCCCC(=O)/C=N/O)CCCCCC1	Measles CPE 32
O=C(NCCN1CCOCC1)c1cc2sccc2n1Cc1ccc(Cl)cc1	none (no result: IL1B NFkB inh, IL1B NFkB pot, HUVEC tox IL1B)
CC1(C)Cc2nc(N3CCOCC3)c(C#N)cc2CO1	Measles CPE 18
Cc1cc(N)n2ncc(-c3ccc(Cl)cc3)c2n1	none
CCn1c(SCC(=O)Nc2ccccc2C(=O)OC)nnc1-c1cccc(C)c1	none (no result: IL1B NFkB inh, IL1B NFkB pot, HUVEC tox IL1B)
COCCOC(=O)C1=C(C)N(Cc2ccccc2)C(=O)NC1c1ccc(OC)cc1 (stereo not given)	Measles CPE 51.5
CCN(CC)CCCNC(=O)c1cc2c(=O)n(C)c3ccccc3c2n1C	none
CCN(CC(=O)NC(c1ccccc1)c1ccccc1)Cc1nc2ccccc2c(=O)[nH]1	Measles CPE 21
COCc1nnc(NC(=O)c2ccc(Cl)cc2[N+](=O)[O-])s1	none (no result: IL1B NFkB inh, IL1B NFkB pot, HUVEC tox IL1B)
COc1ccc(N2CCN(c3c(S(=O)(=O)c4ccccc4)cnc4ccc(OC)cc34)CC2)cc1	Measles CPE 22.8 (no result: IL1B NFkB inh, IL1B NFkB pot, HUVEC tox IL1B)
CCSc1nc(C)c(CC)c(C)c1C(N)=O	IL1B NFkB inh 34
Cc1cc(C)c(C(=O)CSc2nc(C)cc(C)c2C(N)=O)c(C)c1	none (no result: IL1B NFkB inh, IL1B NFkB pot, HUVEC tox IL1B)
COc1ccc(NC2c3ncccc3C(=O)N2Cc2ccccc2)c(OC)c1 (stereo not given)	HUVEC tox IL1B 90
CCCCNc1nc2ccccc2[nH]1	none
O=[N+]([O-])c1cc(-c2nnc(Nc3ccccc3)c3ccccc23)ccc1N1CCOCC1	none (no result: IL1B NFkB inh, IL1B NFkB pot, HUVEC tox IL1B)
CCOC(=O)N1CCN(C(=O)CCc2ccc(S(=O)(=O)NCCc3ccccc3)cc2)CC1	none
COC(=O)c1ccccc1N1C(=O)C2C(C1=O)[C@H]1C=C[C@@H]2C1 (stereo not given in full)	Measles CPE 101
COC(=O)c1ccc(CSc2nnc(-c3c[nH]c4ccccc34)n2C)o1	none (no result: IL1B NFkB inh, IL1B NFkB pot, HUVEC tox IL1B)
CC(C)C(=O)NC(=S)Nc1ccccc1C(F)(F)F	none
Cc1sc2c(c1C)c(=O)nc1n2Cc2ccccc2-1	none
Cc1cc(C(=O)Nc2ccc(S(=O)(=O)N3CCCC3)cc2)cs1	Measles CPE 53
O=C(Nc1ccccc1-c1ccccc1)c1cccc(C(F)(F)F)c1	none (no result: IL1B NFkB inh, IL1B NFkB pot, HUVEC tox IL1B)
CCOC(=O)c1cnc2c(C)c(Cl)ccc2c1Nc1ccc(S(=O)(=O)Nc2ncccn2)cc1	none (no result: IL1B NFkB inh, IL1B NFkB pot, HUVEC tox IL1B)
O=C(c1ccccc1)N1CCN(C(=O)c2ccccc2)CC1	Measles CPE 38
NC(=O)CC[C@@H]1NC(=O)[C@H](Cc2ccc(O)cc2)NC(=O)c2cc([N+](=O)[O-])cc(F)c2OCC[C@@H](C(N)=O)NC1=O	Measles CPE 31 (no result: IL1B NFkB inh, IL1B NFkB pot, HUVEC tox IL1B)
CCc1ccc(C(=O)COC(=O)C(Cc2ccccc2)NC(=O)c2ccc(Cl)cc2)cc1 (stereo not given)	Measles CPE 45
O=C(NCCCN1CCN(Cc2ccccc2)CC1)c1nnc(Cc2c(F)cccc2Cl)o1	Measles CPE 39
Cc1ccc(-c2nn(-c3ccccc3)cc2C=C2C(=O)CC(C)(C)CC2=O)cc1	none
O=C(CCC(=O)OCc1ccc(C(=O)Oc2ccccc2)cc1)Nc1cccc2ccccc12	Measles CPE 79.3
CCCNC(=O)c1c(N)n(-c2cccc(OC)c2)c2nc3ccccc3nc12	none
COc1ccc(-c2c(C#N)c(N)nc3c2CCCCCC3)cc1OC	Measles CPE 42
O=C1CC(c2ccc(Br)cc2)NC(c2ccc(Br)cc2)C1c1ccccc1 (stereo not given)	Measles CPE 53.0 (no result: IL1B NFkB inh, IL1B NFkB pot, HUVEC tox IL1B)
CN(C/C(O)=C(\C#N)c1ccccc1)C1CCCCC1	IL1B NFkB pot 126
CCc1c(C(=O)NNC(=S)NCC(C)C)csc1C	none
Cc1ccc(C(=O)NC(=S)Nc2ccc(S(=O)(=O)N3CCN(C)CC3)cc2)cc1	Measles CPE 62.7
CCOC1(C(F)(F)F)NC(=O)N(Cc2ccc(OC)cc2)C1=O (stereo not given)	Measles CPE 34
CN(C)c1ccc(/C=N/NC(=O)c2ccc(Cl)cc2)cc1	IL1B NFkB inh 50.1
COc1ccc(CN2C(=O)CS(=O)CC2=O)cc1OC	none
COc1ccc(CNC(=O)c2ccc(NC(=O)C3CCCO3)cc2)cc1 (stereo not given)	none (no result: IL1B NFkB inh, IL1B NFkB pot, HUVEC tox IL1B)
NC(=O)c1ccsc1NC(=O)CSc1ccccc1F	none
O=C(CNCc1ccc(Cl)cc1)NCc1ccco1	none (no result: IL1B NFkB inh, IL1B NFkB pot, HUVEC tox IL1B)
CCN(CC)c1ccc2cc(C(N)=O)c(=O)oc2c1	none
COc1cc(OC)cc(C(=O)N[C@H](C(=O)OCC(=O)c2ccc3c(c2)NC(=O)CO3)C(C)C)c1	Measles CPE 31.9
O=C1NC(=Nc2ccccc2)SC1Cc1cccc(Cl)c1Cl (stereo not given)	none (no result: IL1B NFkB inh, IL1B NFkB pot, HUVEC tox IL1B)
O=C1c2ccccc2NC(c2ccncc2)N1c1ccccn1 (stereo not given)	IL1B NFkB inh 61.8
O=C(c1cn(-c2ccccc2)nc1-c1ccncc1)n1nnc2ccccc21	none (no result: Measles CPE)
COc1ccc(NC(C)=O)cc1NC(=O)CN1CCN(C(=O)c2ccco2)CC1	none
COC(=O)c1cc(=O)nc2sccn12	IL1B NFkB pot 42
COc1ccc(CCNC(=O)CCn2c(=O)[nH]c3cc(OC)c(OC)cc3c2=O)cc1OC	none
